Source: PubChem BioAssay AID1851 (National Center for Advancing Translational Sciences (NCATS), 2009)
Among all 16,000 compounds or so, about 2,600 (16%) were called active. Inconclusive results (about 20%) are left out. The call rests on the fitted dose curve; in most records, active means well fitted curve in the direction sought with a large enough effect; inconclusive means small, poorly fitted or top-dose-only effect, or effect the other way; inactive means no such curve, though single readings can be large or run the other way. Only a sample is shown.
On the % scale 0 is the no-effect control and ±100 the full control effect.

These compounds were tested against Cytochrome P450 2D6 (Homo sapiens) (UniProt P10635) (assay: Cytochrome panel assay with activity outcomes). Conditions: recombinant CYP, pro-luciferin dealkylation, luminescence, p450-cyp2d6; series mostly up to 57.1 µM.
Cytochrome P450 2D6 (Homo sapiens), sequence (P10635 whole entry, looked up): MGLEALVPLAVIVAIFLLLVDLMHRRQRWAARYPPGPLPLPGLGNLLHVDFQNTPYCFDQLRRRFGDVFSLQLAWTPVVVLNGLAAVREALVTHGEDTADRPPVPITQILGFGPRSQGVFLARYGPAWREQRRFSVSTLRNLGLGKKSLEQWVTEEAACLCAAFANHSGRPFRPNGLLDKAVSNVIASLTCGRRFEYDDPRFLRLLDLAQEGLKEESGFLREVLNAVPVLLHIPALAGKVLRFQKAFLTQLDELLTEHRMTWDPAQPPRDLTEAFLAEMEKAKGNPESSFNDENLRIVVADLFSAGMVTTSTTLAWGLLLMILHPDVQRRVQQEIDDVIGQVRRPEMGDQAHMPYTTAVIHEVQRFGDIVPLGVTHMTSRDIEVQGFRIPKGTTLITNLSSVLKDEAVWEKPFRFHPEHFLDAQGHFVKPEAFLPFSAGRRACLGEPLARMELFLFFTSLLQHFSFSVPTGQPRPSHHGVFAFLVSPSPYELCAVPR
For Cc1n[nH]c(C)c1S(=O)(=O)N1CCC(C(=O)O)CC1, the AC50 was “inactive”. With CCOc1ccc(C(CC(=O)O)NC(=O)COc2ccccc2)cc1 (stereo not given) the AC50 was “inactive”. With NC(=O)C1(NC(=O)[C@@H]2CC3(CC(c4cccc(NC(=O)c5cc([N+](=O)[O-])cc([N+](=O)[O-])c5)c4)=NO3)CN2C(=O)c2ccccc2)CC1 (stereo not given in full) the AC50 was 15.8 µM (active). In the case of COc1ncc2ncc(=O)n(Cc3ccc(F)cc3)c2n1, the AC50 is reported as “inactive”. For COc1ccc(C(=O)N2CCC3(CC2)CN(C(=O)Nc2cccc(C#N)c2)C3)cc1, the AC50 was “inactive”. With CCOc1cc(/C=C2/C(=O)N(c3ccccc3)N=C2C)ccc1OC(=O)c1ccco1 the AC50 was “inactive”. In the case of CC(=O)OCC(=O)[C@@]1(OC(C)=O)[C@H](C)C[C@H]2[C@@H]3C[C@H](F)C4=CC(=O)C=C[C@@]4(C)[C@]3(F)[C@H](O)C[C@@]21C, the AC50 is reported as “inactive”. In the case of CC(=O)NCCNc1ncnc2ccc(-c3ccccc3C(F)(F)F)cc12, the AC50 is reported as 20 µM (active). For Cc1c(CC(C)(C)C(=O)O)n(Cc2ccc(Cl)cc2)c2ccc(F)cc12, the AC50 was “inactive”. With N[C@@H](CO)C(=O)NNCc1ccc(O)c(O)c1O the AC50 was “inactive”. With Fc1ccccc1OCCCCCCN1CCCC1 the AC50 was 14.1 µM (active). COc1ccc(-c2nnc3n2N=C(C)CS3)cc1 was tested, and the AC50 was “inactive”. With CC(=O)N(CC(=O)O)c1ccccc1C(=O)O the AC50 was “inactive”. For COC(=O)[C@@]1(Cc2ccc(OC)cc2)[C@H]2c3cc(C(=O)N(C)C)[nH]c3C[C@H]2CN1C(=O)c1ccccc1, the AC50 was “inactive”. With N#Cc1cccc(NC(=O)N2CCCC3(CCN(C(=O)c4cnccn4)CC3)C2)c1 the AC50 was “inactive”. In the case of N#CCCn1c(=O)c(-c2cc(F)cc(F)c2)nc2cnc(N3CCOCC3)nc21, the AC50 is reported as “inactive”. For Cc1cc(C(=O)N/N=C/c2cccc([N+](=O)[O-])c2)c(C)o1, the AC50 was “inactive”. O=C(N/N=C\c1cn(-c2ccccc2)nc1-c1ccccc1)c1ccc2c(c1)OCO2 was tested, and the AC50 was “inactive”. In the case of COc1ccc(N=C2S/C(=C\c3ccc(C)s3)C(=O)N2CC(C)C)cc1, the AC50 is reported as “inactive”. For Cc1cc(Cc2c(C)c(C)c(Cc3cc(C)cc(C(C)(C)C)c3O)c(C)c2C)c(O)c(C(C)(C)C)c1, the activity, negative = inhibition was 12% [at 11.4 µM] (inactive). For COc1cc(CNCc2ccccn2)ccc1OCc1ccc(Cl)cc1Cl, the AC50 was 12.6 µM (active). In the case of CO[C@H]1COC(=O)CCC[C@@H](C)[C@H](OC)COC(=O)[C@H]2CCCN2C(=O)C/C=C\[C@@H]1C, the activity, negative = inhibition is reported as 6.78% [at 11.4 µM] (inactive). NC(=O)c1ccc(N2CCCCC2)c(N2C(=O)C3CC=CCC3C2=O)c1 (stereo not given) was tested, and the AC50 was “inactive”. Cc1ccccc1-c1nc(N(C)Cc2ccco2)c2ccccc2n1 was tested, and the AC50 was 3.16 µM (active). In the case of Cc1ccc(C)n1N1C(=O)/C(=C\c2ccc(Cl)cc2)SC1=S, the AC50 is reported as “inactive”. COc1cc(C(=O)N2CCN(C(=O)c3ccccc3)CC2)cc(OC)c1OC was tested, and the AC50 was “inactive”. With Cc1cccc(CNc2nc(-c3cccc(NS(C)(=O)=O)c3)nc3ccccc23)c1 the AC50 was 12.6 µM (active). In the case of COC(=O)C1=C(C)NC(C)=C([N+](=O)[O-])[C@@H]1c1ccccc1C(F)(F)F, the AC50 is reported as 6.31 µM (active). COc1ccc(N(C(=O)COc2ccccc2OC)S(=O)(=O)c2ccc(C)cc2)cc1 was tested, and the AC50 was “inactive”. For O=C1CC2(CCCC2)CC(=O)N1CCNC[C@H]1COc2ccccc2O1, the AC50 was 0.126 µM (active). For CCC(=O)c1ccc2c(c1)N(CCCN(C)C)c1ccccc1S2, the AC50 was 2 µM (active). With CCN(C(=O)c1cnc(N2CCN(c3ncccn3)CC2)c2ccccc12)c1cccc(Cl)c1 the AC50 was 10 µM (active). For CCCCNC(=O)C(=O)NC(C)CCc1ccccc1 (stereo not given), the AC50 was “inactive”. With N=C1CCC[C@@H]1C(=S)SCCC(N)=O the activity, negative = inhibition was 0.37% [at 11.4 µM] (inactive). With COc1ccccc1C1/C(=C(/O)c2ccccc2)C(=O)C(=O)N1CCO (stereo not given) the AC50 was “inactive”. CCOC(=O)N/N=C1/C[C@@H](O)[C@@H](O)[C@@H]2[C@@H]3C(=O)N([C@@H](C)c4ccccc4)C(=O)[C@H]3CC[C@@H]12 was tested, and the activity, negative = inhibition was 0.427% [at 11.4 µM] (inactive). In the case of COc1ccc2[nH]cc(CCNc3ncncc3-c3ccccc3CN(C)C)c2c1, the AC50 is reported as 10 µM (active). In the case of C/C=C\C(=O)N(CC)c1ccccc1C, the AC50 is reported as “inactive”. For Cc1c(C)c2c(C)[nH]nc2oc1=O, the AC50 was “inactive”. In the case of Cc1ccc(C)c(/C(O)=C2/C(=O)C(=O)N(CCN3CCOCC3)C2c2ccco2)c1 (stereo not given), the AC50 is reported as “inactive”. With O=C(O)c1ccccc1-c1ccccc1C(=O)Nc1ccccc1 the AC50 was “inactive”. With Cc1ncc2c(c1O)COP(=O)(O)OC2 the AC50 was 1 µM (active). For Cn1c(=O)c(-c2cc(F)cc(F)c2)nc2cnc(N3CCOCC3)nc21, the AC50 was “inactive”. O=C(CSCc1ccccc1Cl)NNC(=O)c1ccccc1 was tested, and the AC50 was “inactive”. N[C@H](C(=O)O)c1cccc(O)c1 was tested, and the AC50 was “inactive”. In the case of O=C1[C@@H]2C=CC=CC2=NC(=S)N1CCN1CCC(=C(c2ccc(F)cc2)c2ccc(F)cc2)CC1, the AC50 is reported as 12.6 µM (active). With N[C@@H](Cc1ccc(O)c(O)c1)C(=O)O the AC50 was “inactive”. CCOc1cc(NC(=S)NCC2CCCO2)c(OCC)cc1NC(=O)c1ccccc1C (stereo not given) was tested, and the AC50 was “inactive”. For Cc1c(C(=O)O)oc2ccc(S(=O)(=O)NCc3ccc4c(c3)OCO4)cc12, the AC50 was 15.8 µM (active). For COc1ccccc1CN1CC[C@@]2(CCCN(S(C)(=O)=O)C2)C1, the AC50 was 0.316 µM (active). In the case of COCCNC(=O)c1onc(CSc2ccc(Cl)cc2)c1C(=O)O, the AC50 is reported as “inactive”. CCCCN1C(=O)C(NC(=O)C2CC2)(C(F)(F)F)C2=C1CC(C)(C)CC2=O (stereo not given) was tested, and the AC50 was “inactive”. With COc1ccc(Nc2nc(N3CCCCC3)c3ccccc3n2)cc1 the AC50 was 1.58 µM (active). Cn1c(=O)c(-c2ccc(Cl)cc2)nc2cncnc21 was tested, and the AC50 was “inactive”. In the case of O=C(O)[C@H](Cc1ccc(O)c([N+](=O)[O-])c1)N1C(=O)c2ccccc2C1=O, the activity, negative = inhibition is reported as 6.61% [at 11.4 µM] (inactive). For COc1cccc(-c2ccc3ncnc(NC4CCNCC4)c3c2)c1, the AC50 was “inactive”. For COC(=O)[C@@H]1CC[C@H](C)[C@@H](c2ccc(C)cc2)N1C(=O)c1ccc(/C=N\OCC[C@@H]2C=C[C@H](OC(C)=O)[C@H](COC(C)=O)O2)cc1, the activity, negative = inhibition was 6.79% [at 11.4 µM] (inactive). CN(C)c1ncc2nc(-c3cccs3)c(=O)n(C[C@H]3CCCO3)c2n1 was tested, and the AC50 was “inactive”. For Cc1cc(/C=N\NC(=O)c2cccs2)c(C)n1-c1ccc2ncccc2c1, the AC50 was “inactive”. For CC(C)NC[C@@H](O)COc1ccc(CCOCC2CC2)cc1, the AC50 was “inactive”. NS(=O)(=O)c1cc(C(=O)O)cc(N2CCCC2)c1Oc1ccccc1 was tested, and the AC50 was “inactive”. Clc1ccccc1NN(Cc1ccccn1)c1ccccc1Cl was tested, and the activity, negative = inhibition was -11.2% [at 11.4 µM] (inactive). For CSc1nsc(/C=C/Nc2ccc(Cl)cc2)c1C#N, the AC50 was “inactive”. COc1ccc(C(=O)Oc2cc(/C=N/NS(=O)(=O)c3ccc(C)cc3)ccc2OC)cc1 was tested, and the AC50 was “inactive”. With CC1=C(CC(=O)O)c2cc(F)ccc2/C1=C\c1ccc(S(C)=O)cc1 (stereo not given) the AC50 was “inactive”.
